From PubChem
Hits are enriched below; roughly 2.6% of the tested compounds scored in any of these assays.
TROY NFkB inh = inhibitors of TROY-dependent NF-kB signaling; Q293 LMP1-TROYcd NF-kB luciferase reporter, 4 h; inhibition, % at 10 µM; 360,000 compounds, 0.98% hits;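 active means compounds whose plate-normalised and pattern-corrected inhibition of the luciferase reporter signal at the single screening dose is 50% or more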
LMP1 NFkB inh = Epstein-Barr LMP1 NF-kappaB reporter inhibition; LMP1-induced NF-kappaB luciferase reporter cells, luminescence; inhibition, % at 12.5 µM; 350,000 compounds, 0.69% hits; in the data active means inhibition above about 41%;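 further: 0% = neutral control wells and 100% = reference inhibitor control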
aDG glyco up = alpha-DG glycosylation activation | Pro5-aDG cells, alpha-DG glycosylation AlphaScreen (IIH6); 0% Pro5, 100% B10-LARGE cell signal | activation, % at 10 µM | 360,000 compounds, 0.22% hits | AID 624168;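 active means activation of at least 8% versus controls, or a plate z-score of at least 8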;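 further: Pro5 are CHO cells carrying HIG-tagged alpha-DG that lacks glycosylation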
LGR2 inh = Drosophila LGR2 receptor signaling inhibition. HEK293 LGR2, CRE-luciferase, bursicon-stimulated, 4 h. inhibition, % at 9.99 µM. 380,000 compounds, 0.35% hits;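 active means drop in luminescence signal, shown as inhibition above about 50% in the replicate tests, limit read from the data, passing the limit was not always enough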;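 further: agonist challenge used bursicon conditioned medium at about half maximal strength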
HSP90 refold inh = inhibitors of HSP90 luciferase refolding in rabbit reticulocyte lysate; luciferase refolding luminescence, 3 h; 290,000 compounds, 0.91% hits; inhibition, % at 5.6 µM;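 active means inhibition above the screen-wide mean plus 3 SD, computed separately per campaign, cut at about 16% in these data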;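 further: 0% = DMSO wells and 100% = 60 µM geldanamycin wells; inhibitors lower the luminescence because luciferase stays unfolded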
TWEAK Fn14 block = blocks TWEAK-Fn14 interaction in a reporter cell assay; TWEAK-stimulated Fn14 reporter cells, luciferase luminescence, 8 h; inhibition, % at 10 µM; 360,000 compounds, 2% hits; AID 1159606; in the data active means inhibition above about 50%
Starred values were filed as active, the others as inactive; · = no result given.

SMILES | TROY NFkB inh | LMP1 NFkB inh | aDG glyco up | LGR2 inh | HSP90 refold inh | TWEAK Fn14 block
COCCN1CCC(CNCc2cn[nH]c2-c2ccc(C)c(C)c2)C1 (configuration not stated) | 10 | -6 | 0 | -14 | 2 | -6
Cc1sc(NC(=O)c2cccc([N+](=O)[O-])c2)c(C(N)=O)c1-c1ccc(C(C)(C)C)cc1 | 69* | 15 | 0 | · | 7 | 64*
O=C(CCN1C(=O)/C(=C/c2ccccc2F)SC1=S)NCCCN1CCOCC1 | 6 | 13 | 0 | -4 | -2 | 50*
CCC(=O)NC(c1cc(Cl)c2cccnc2c1O)C(C)C (configuration not stated) | -13 | 47* | 1 | 29 | · | 12
CO[C@H]1CN(C)C(=O)c2ccc(NC(=O)C3CC3)cc2OC[C@@H](C)N(CC2CCCC2)C[C@@H]1C | · | · | · | 8 | · | ·
CCCc1c(-c2ccc(O)cc2)nn(-c2ccc(O)cc2)c1-c1ccc(O)cc1 | 75* | 4 | 0 | · | · | 1
Cc1cccc(/C=N/NC(=O)c2cccc([N+](=O)[O-])c2)n1 | -34 | -13 | 0 | 2 | 1 | -39
Cc1noc(C)c1NC(=O)Nc1ccc2c(c1)C(=O)N([C@@H](C)CO)C[C@@H](C)[C@H](CN(C)C(=O)Nc1cccc3ccccc13)O2 | · | · | · | 7 | · | ·
CCCC(=O)NC(c1ccc(C(C)C)cc1)c1ccc2cccnc2c1O (configuration not stated) | 34 | 62* | 0 | 23 | 15 | 29
CCn1c(=O)c2cc(C(=O)N(C)c3cc(C)ccc3OC)sc2c2ccccc21 | 3 | -5 | 0 | 0 | 2 | -26
O=C(CCc1nc2ccccc2c(=O)[nH]1)Nc1cc(C(F)(F)F)ccc1N1CCCC1 | 51* | 4 | 1 | -16 | · | 62*
CN1CCN(C(=O)C[C@@H]2CC[C@@H]3[C@H](COC[C@@H](O)CN3CC3CCCCC3)O2)CC1 | · | · | · | -2 | · | ·
Cc1ccc(-c2csc(Cc3nc(-c4cc5ccccc5oc4=O)cs3)n2)cc1 | -65 | 36 | 0 | -3 | 2 | 23
Cc1cccc(C(=O)Nc2ccc3c(c2)ncn3C)c1 | -25 | -23 | 0 | -84 | 1 | 17
Cc1ccc(C(C[N+](=O)[O-])c2c(N)n(C)c(=O)n(C)c2=O)cc1 (configuration not stated) | 14 | 6 | 0 | 3 | 0 | 21
Cc1cc(NCCCn2ccnc2)n2nc(-c3ccc(F)cc3)cc2n1 | -25 | -10 | 0 | -8 | -1 | -30
COc1cc(/C=N/Nc2nc(C)nc3c2cnn3-c2ccccc2)ccc1O | 44 | -16 | -1 | 58* | 0 | 64*
CCOC(=O)N1CCC(N2C(=O)c3ccccc3C2Nc2ccc3c(c2)OCCO3)CC1 (configuration not stated) | 65* | 13 | 0 | 1 | 10 | 85*
O=[N+]([O-])c1ccc(N=Nc2ccc(O)c3ccccc23)cc1 | 33 | -4 | 0 | · | · | 69*
O=C(COC(=O)C1=COCCO1)Nc1ccccc1Oc1ccccc1 | 11 | 8 | 0 | · | -3 | 64*
CC(C)(C)C(=O)Nc1nnc(SCC(=O)Nc2ccc3c(c2)OCO3)s1 | 9 | 46* | 0 | 8 | 0 | 27
CC(=O)Nc1ccc(N2CCOCC2)c(S(=O)(=O)Nc2ccccc2Cl)c1 | -11 | -9 | 0 | 9 | · | 16
COc1ccccc1C(=O)/C=C/c1ccc(N2CCCCC2)c([N+](=O)[O-])c1 | -34 | -11 | 0 | -11 | 4 | 55*
COc1nc(Nc2nc3ccccc3c(=O)[nH]2)nc2ccc(C)cc12 | 2 | 50* | 0 | 52* | 4 | 55*
O=C(NCC[C@H]1CC[C@H](NS(=O)(=O)c2cccc(F)c2)[C@H](CO)O1)C1CCC1 | · | · | · | -1 | · | ·
SMILES | TROY NFkB inh | LMP1 NFkB inh | aDG glyco up | LGR2 inh | HSP90 refold inh | TWEAK Fn14 block
CC(=NNC(=S)N1CC2CCC(CC2)C1)c1cccc(C)n1 | -1 | 79* | 0 | -39 | · | 2
O=C(N[C@H]1CC[C@@H](CCNS(=O)(=O)Cc2ccccc2)O[C@@H]1CO)c1ccc2c(c1)OCO2 | · | · | · | 11 | · | ·
CC(C)[C@H](N[C@@H](C)c1ccccc1)c1c(O)ccc2ccccc12 | 20 | 66* | 0 | -3 | 3 | 5
COCCNC(=S)N/N=C(\C)c1ccc(-n2ccnc2)cc1 | 1 | -6 | 4 | -1 | 1 | 1
CC(=O)c1ccc(NC(=O)Cn2cnc(S(=O)(=O)N3CCCCC3)c2)cc1 | -19 | 2 | 0 | 8 | 1 | 2
COCC(=O)Nc1ccc2c(c1)OC[C@H](C)N(Cc1cc(F)ccc1F)C[C@@H](C)[C@H](OC)CN(C)C2=O | · | · | · | -2 | · | ·
NC(=O)NC(Cc1ccccc1)c1ccccc1 (configuration not stated) | 10 | 3 | 0 | -10 | 5 | 1
COc1cc(/C=C/C(=O)Nc2ccc(OC)c(S(=O)(=O)N3CCOCC3)c2)ccc1OC(F)F | 57* | 21 | 0 | 0 | · | 50
O=C(c1cc(COc2ccc3ncccc3c2)on1)N1CCCC1 | -11 | 10 | 1 | 6 | -2 | 13
CN1CCN(c2ccc(NC(=O)c3ccc(-c4ccc(Cl)cc4)o3)cc2)CC1 | 14 | 1 | 5.5* | 6 | 5 | -54
Cn1c(/C=C/c2ccc(Cl)cc2Cl)c([N+](=O)[O-])c(=O)n(C)c1=O | 9 | -30 | 0 | 56* | 8 | 73*
Cc1cccc(OCC(=O)NNc2c3ccccc3nc3ccccc23)c1 | -3 | -9 | 2 | 12 | -2 | 28
O=C(NCCc1ccccc1)c1cccnc1 | -21 | -10 | 0 | · | 1 | 7
N#Cc1ccc(NC(=O)Nc2ccc(Oc3ccc(NC(=O)Nc4ccc(C#N)cc4)cc3)cc2)cc1 | 62* | 15 | 0 | 33 | 2 | 105*
C=CCCc1ccc(C#N)c(SCc2c(C(=O)OCC)c3cc(OC(C)=O)c(Br)cc3n2C)n1 | 10 | 8 | 3 | · | 0 | 47
Cc1ccc(/C=[N+](\[O-])c2ccc(N(C)C)cc2)c2nsnc12 | 19 | 16 | -1 | -63 | 6 | 57*
COc1ccccc1N1CCN(C(=S)Nc2ccccc2)CC1 | 19 | 3 | 0 | -13 | 4 | -7
C[C@@H]1CN([C@H](C)CO)C(=O)c2cc(NC(=O)Nc3ccccc3)ccc2O[C@H]1CN(C)C(=O)Nc1ccc2c(c1)OCO2 | · | · | · | 12 | · | ·
CN1C(=O)c2cc(NC(=O)Cc3cccs3)ccc2OC[C@H]2O[C@H](CC(=O)O)CC[C@H]21 | · | · | · | 2 | · | ·
O=C(NC(c1ccccc1)c1ccc2ccccc2n1)C1CCN(CCOc2ccc(Cl)cc2)CC1 (configuration not stated) | 11 | · | 0 | -1 | · | 92*
CCC(=O)N(C)C[C@@H]1Oc2cc(/C=C/c3ccccc3)ccc2S(=O)(=O)N([C@H](C)CO)C[C@H]1C | · | · | · | -1 | · | ·
CCCC(=O)Nc1ccc2c(c1)C(=O)N(C)[C@@H]1CC[C@@H](CC(=O)OC)O[C@@H]1CO2 | · | · | · | 0 | · | ·
O=C(Oc1ccc(/C=N/Nc2ccccc2)cc1)c1ccccc1 | -33 | -9 | 0 | · | -6 | -9
O=C(O)CCCCCn1c(SCC(=O)c2ccc(O)c(O)c2)nc2ccsc2c1=O | -1 | -2 | 0 | 29 | 2 | 17
Cc1nn2cc(-c3ccc(-c4ccccc4)cc3)nc2s1 | · | -7 | 2 | · | 1 | 36
CCc1sc(C(=O)Nc2ccc(NC(C)=O)cc2)cc1C | -32 | 10 | 0 | -17 | -2 | -20
